Bioassay records deposited in PubChem BioAssay by National Center for Advancing Translational Sciences (NCATS).
Only some compounds are listed: those with a hit (about 9.5% of all), similar ones and a draw of the others.
SARS PLpro yeast = qHTS of Yeast-based Assay for SARS-CoV PLP; S. cerevisiae expressing SARS-CoV PLpro, growth rescue; Potency, µM (top dose mostly 32.9 µM), for the others: at the top dose activity, positive = growth rescue, usual class: activators; hit rate 0.19% among 330,000; AID 485353, 2010; calls by dose curve; further: 0% is about no effect; nearly all actives have a fitted effect of over 55% in size
Pf growth 96h = Primary qHTS for delayed death inhibitors of the malarial parasite plastid, 96 hour incubation; P. falciparum luciferase reporter growth, 96 h; Potency, µM (highest dose often 28.7 µM), without a hit: at the top dose activity change, negative = inhibition, hits mostly inhibitors; hit rate 6.9% among 320,000; further: on the % scale 0 is the no-effect control and ±100 the full control effect
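Plates of compound plus infected erythrocytes (2% hematocrit, 0.05% parasitemia final) incubate 96 hours, 37 C, 5% CO2. Detection reagent added; reduced luminescence from the parasites' luciferase reporter flags inhibition.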
RE007 growth inh = qHTS Assay for Inhibitors of the HIV-1 protein Vpr | hit rate 0.21% among 360,000 | Potency, µM (series often up to 92.2 µM), for inactives: top-dose activity change, negative = less growth, hits mostly inhibitors | S. pombe RE007 Vpr strain, BacTiter-Glo ATP luminescence, 24 h; active means well fitted falling curve with a large enough effect; inconclusive means small, poorly fitted or top-dose-only effect; inactive means no such curve, though single readings can be large or run the other way; further: on the % scale 0 is the no-effect control and ±100 the full control effect; nearly all actives have a fitted effect of over 50% in size
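Fission yeast RE007 carrying one integrated HIV-1 vpr copy, seeded at OD 0.01 in PMG+AL medium with 23 nL pinned compound. Grown 24 h at 30 degrees; viability read by BacTiter-Glo luminescence after 5 min.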
Pf growth 48h = Primary qHTS for delayed death inhibitors of the malarial parasite plastid, 48 hour incubation. P. falciparum luciferase growth in erythrocytes, 48 h. Potency, µM (doses to about 28.7 µM), without a hit: at the highest dose activity change, negative = inhibition, actives largely listed as inhibitors. hit rate 5.9% among 310,000; further: on the % scale 0 is the no-effect control and ±100 the full control effect
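First compound was added to culture medium, then infected red cells at 0.1% parasitemia and 2% hematocrit (final). After incubation at 37 C under 5% CO2, luciferase detection reagent was dispensed and light output recorded.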
NS1 inh = qHTS Assay for Inhibitors of Influenza NS1 Protein Function; Potency, µM (series often up to 46.1 µM), without a hit: at the top dose activity, positive = more growth; hit rate 0.4% among 270,000; calls by dose curve; further: actives are rising curves; nearly all actives have a fitted effect of over 50% in size
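S. cerevisiae expressing influenza A NS1, grown in glucose, washed, then diluted 1:100 into pH 6.0 -URA galactose medium with 23 nl compound. Growth recovery read as OD600; NS1-free strain serves as control.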
Starred values were filed as active, the others as inactive; [ ] = another dose, or the depositor's remark. Unless noted, the call rests on the fitted dose curve; in most records, active means well fitted inhibition curve with a large enough effect; inconclusive means small, poorly fitted or top-dose-only effect, or another doubt; inactive means no such curve, though single readings can be large or run the other way. Potency means the concentration at half of the fitted maximal effect.

How did O=C1CC[C@H](C(=O)N[C@@H]2C[C@H]2c2ccccc2)N1 do in these assays?
Pf growth 96h: 8.6%; Pf growth 48h: 18.2%

How did O=C(COc1cccc(C(F)(F)F)c1)NNC(=O)c1ccc(=O)[nH]c1 do in these assays?
SARS PLpro yeast: 1.8%; RE007 growth inh: 10.8%

How did O=C(CCN1CCc2ccccc2C(c2ccccc2)C1)c1ccc2c(c1)OCCO2 (stereo unspecified) do in these assays?
SARS PLpro yeast: -25.9%; Pf growth 96h: -9.2%; RE007 growth inh: 5.62µM*; NS1 inh: -48.9%

What do the screens show for `CN(Cc1ccccc1)C(=O)c1ccc(NC(=O)Cc2cccc(NC(=O)C3CCN(C(=O)C4CCCC4)CC3)c2)cc1`?
SARS PLpro yeast: -3.7%; Pf growth 96h: 5.86µM*; RE007 growth inh: -2.5%; Pf growth 48h: inconclusive

What do the screens show for `Cc1ccccc1NC(=O)CSc1nc(N)c(C#N)c(-c2cccs2)c1C#N`?
SARS PLpro yeast: 0.1%; Pf growth 96h: inconclusive; RE007 growth inh: 0.2%; Pf growth 48h: inconclusive; NS1 inh: -27.9%

Results for Cc1ccc(S(=O)(=O)N2CCOC23CCN(C(=O)C(=O)NCc2ccccc2)CC3)cc1 ?
SARS PLpro yeast: -1.6%; Pf growth 96h: inconclusive; RE007 growth inh: -3.8%; Pf growth 48h: -25.8%

Results for O=C(Nc1ccc(OC(F)F)cc1)Nc1cccc(C(F)(F)F)c1 ?
SARS PLpro yeast: -39.0%; Pf growth 96h: 5.22µM*; RE007 growth inh: -16.2%; NS1 inh: -209.0%

What do the screens show for `CCc1ccc2[nH]c(=O)c(CN(CCCN3CCOCC3)C(=O)Nc3cccc(Cl)c3)cc2c1`?
SARS PLpro yeast: 1.8%; RE007 growth inh: -4.5%; Pf growth 48h: 5.22µM*; NS1 inh: -35.0%

How did O=C(c1cc(F)ccc1F)C1CCCN(C(=O)c2ccc3nccnc3c2)C1 (stereo unspecified) do in these assays?
SARS PLpro yeast: -1.0%; Pf growth 96h: 31.8%; RE007 growth inh: 4.0%; Pf growth 48h: -32.0%; NS1 inh: -20.2%

What do the screens show for `S=C(Nc1cccc(Cl)c1)Nc1ccccc1Oc1ccccc1`?
SARS PLpro yeast: -5.3%; Pf growth 96h: 11.7µM*; RE007 growth inh: -2.2%; Pf growth 48h: 20.6%; NS1 inh: 22.1%

Results for Cc1ccc2c(c1)N(C(=O)c1ccco1)C(C)(C)c1ssc(=S)c1-2 ?
SARS PLpro yeast: 5.6%; Pf growth 96h: 5.22µM*; RE007 growth inh: -2.5%; NS1 inh: 18.4%

What do the screens show for `Cc1cc(Cn2nc(C(=O)NCC3CC3)cc2-c2ccccc2)on1`?
SARS PLpro yeast: -1.5%; Pf growth 96h: inconclusive; RE007 growth inh: -3.8%; Pf growth 48h: inconclusive

Results for O=C(CN(c1ccccc1)S(=O)(=O)c1ccc(F)cc1)NCc1cccs1 ?
SARS PLpro yeast: -3.4%; Pf growth 96h: inconclusive; RE007 growth inh: 0.5%; Pf growth 48h: inconclusive

How did O=C(/C=C/c1cn(CC(O)CN2CCCCC2)c2ccccc12)c1ccccc1 (stereo unspecified) do in these assays?
SARS PLpro yeast: 0.7%; Pf growth 96h: inconclusive; RE007 growth inh: -3.5%; Pf growth 48h: 13.1µM*; NS1 inh: 0.5%

How did COc1ccccc1-n1c(SCC(=O)Nc2cc(C)on2)nc2c([nH]c3ccccc32)c1=O do in these assays?
SARS PLpro yeast: 6.3%; Pf growth 96h: 11.7µM*; RE007 growth inh: -3.8%; Pf growth 48h: -20.6%; NS1 inh: -19.7%

What do the screens show for `O=C(Nc1ccccc1)N1CCN(c2ccc(C(F)(F)F)cn2)CC1`?
SARS PLpro yeast: 3.5%; Pf growth 96h: -14.0%; RE007 growth inh: 1.7%; NS1 inh: -6.0%

Results for O=S(=O)(NCc1ccccc1F)c1cccc(S(=O)(=O)N2CCOCC2)c1 ?
SARS PLpro yeast: -0.2%; Pf growth 96h: 62.6%; RE007 growth inh: -12.6%; Pf growth 48h: 8.28µM*; NS1 inh: 0.9%

What do the screens show for `COc1ccc(NC(=O)CSc2c3c(nc4cc(Cl)ccc24)CCCC3)cc1OC`?
SARS PLpro yeast: -12.3%; Pf growth 96h: 22.8%; RE007 growth inh: -0.9%; Pf growth 48h: 1.6%; NS1 inh: 2.2%

What do the screens show for `CC(=O)c1ccc(NC(=O)CSc2nc3[nH]c(=O)cc(O)c3s2)cc1`?
RE007 growth inh: 6.0%

What do the screens show for `CCS(=O)(=O)N1CCN(c2ccnc3cc(Cl)ccc23)CC1`?
SARS PLpro yeast: 0.2%; Pf growth 96h: 10.4µM*; RE007 growth inh: -13.7%; Pf growth 48h: 11.7µM*; NS1 inh: 0.4%

How did CC(C)OCCCn1c(=O)c2ccccc2n2c(CCC(=O)NC3CCN(Cc4ccccc4)CC3)nnc12 do in these assays?
SARS PLpro yeast: 3.3%; Pf growth 96h: 14.7µM*; RE007 growth inh: -2.7%; Pf growth 48h: inconclusive; NS1 inh: 0.7%

What do the screens show for `Cc1c(C(=O)N/N=C/c2ccc(N(C)C)cc2)[nH]c2ccc(Cl)cc12`?
SARS PLpro yeast: 14.1%; Pf growth 96h: 1.85µM*; RE007 growth inh: 5.8%; Pf growth 48h: 19.9%; NS1 inh: -1.9%

What do the screens show for `Cc1ccc2nc(N3CC(=O)Nc4ccccc43)nc(-c3ccccc3)c2c1`?
SARS PLpro yeast: 1.7%; Pf growth 96h: 9.28µM*; RE007 growth inh: 2.8%; Pf growth 48h: -8.7%; NS1 inh: -18.2%

What do the screens show for `NC(COCc1ccccc1)c1csc(Nc2ccccn2)n1` (stereo unspecified)?
RE007 growth inh: -13.9%

What do the screens show for `COc1ccc(Oc2nc(-c3ccccn3)ncc2OC)cc1`?
SARS PLpro yeast: 11.2%; Pf growth 96h: inconclusive; RE007 growth inh: -9.6%; Pf growth 48h: 0.0%

How did CCC(C)(C)n1nnnc1C(C(C)C)N(CCN1CCOCC1)Cc1cc2cccc(C)c2[nH]c1=O (stereo unspecified) do in these assays?
SARS PLpro yeast: 6.5%; Pf growth 96h: 13.1µM*; RE007 growth inh: -12.8%; NS1 inh: -7.0%

How did O=C(NCc1ccccc1Cl)C1CCC(=O)N(CC2CCCCC2)C1 (stereo unspecified) do in these assays?
SARS PLpro yeast: -5.4%; Pf growth 96h: 15.9%; RE007 growth inh: -16.7%; Pf growth 48h: 2.9%; NS1 inh: 3.2%

How did COc1ccc(C)cc1-n1c(SCC(=O)NCC2CCCO2)nc2c([nH]c3ccccc32)c1=O (stereo unspecified) do in these assays?
SARS PLpro yeast: 7.3%; Pf growth 96h: inconclusive; RE007 growth inh: 4.5%; Pf growth 48h: 9.28µM*; NS1 inh: inconclusive

How did CCOc1ccc(NC(=O)CSc2ccc(-c3cccnc3)nn2)cc1 do in these assays?
SARS PLpro yeast: -0.4%; Pf growth 96h: 5.86µM*; RE007 growth inh: -9.4%; Pf growth 48h: -20.4%; NS1 inh: -4.3%

How did COc1ccc(N2C(=O)N3[C@H](c4ccc(Br)cc4)[C@@H]4C(=O)N(C(C)(C)C)C(=O)[C@@H]4[C@]3(Cc3ccccc3)C2=O)cc1 do in these assays?
SARS PLpro yeast: 2.2%; Pf growth 96h: inconclusive; RE007 growth inh: 7.4%; Pf growth 48h: -81.8%; NS1 inh: 8.0%

What do the screens show for `O=C(NCc1cc([N+](=O)[O-])ccc1O)c1cccc(NS(=O)(=O)c2ccccc2)c1`?
SARS PLpro yeast: -6.3%; Pf growth 96h: inconclusive; RE007 growth inh: 4.5%; Pf growth 48h: -16.1%; NS1 inh: 14.1%
